Several values for one entry are separate records, joined by “and”; a condition that tells them apart may be missing. Identical values can stand only once. Records with an inconclusive call do not appear. A call without a number means that no potency is given here. Activity calls are given as the source filed them. Unless noted, calls follow the shape of the dose curve; as a rule, active = well fitted curve in the direction sought with a large enough effect; inconclusive = small, poorly fitted or top-dose-only effect, or another doubt; inactive = no such curve, though single readings can be large; an effect the other way counts as inactive or inconclusive.
Legend:
[1] = qHTS Assay for Lipid Storage Modulators (AID 1519; calls by dose curve); conditions: Drosophila S3 cells, BODIPY lipid droplet/cell ratio, laser cytometry, cells loaded with oleic acid
Summary of the method: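 Cells seeded at 5,000 per well were treated with compounds over a concentration series and loaded with oleic acid (400 uM, as added). Lipid droplet fluorescence (488 nm excitation, 500-530 nm channel) was read by laser-scanning cytometry and normalized to 20 uM Triacsin C.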

[2] = molecular target: Alpha-galactosidase A (Homo sapiens) (UniProt P06280); assay: Counterscreen for Glucocerebrosidase Inhibitors: qHTS Assay for Human alpha-Galactosidase at pH 4.5 (AID 992)
Sequence of Alpha-galactosidase A (Homo sapiens) (P06280 whole entry, looked up): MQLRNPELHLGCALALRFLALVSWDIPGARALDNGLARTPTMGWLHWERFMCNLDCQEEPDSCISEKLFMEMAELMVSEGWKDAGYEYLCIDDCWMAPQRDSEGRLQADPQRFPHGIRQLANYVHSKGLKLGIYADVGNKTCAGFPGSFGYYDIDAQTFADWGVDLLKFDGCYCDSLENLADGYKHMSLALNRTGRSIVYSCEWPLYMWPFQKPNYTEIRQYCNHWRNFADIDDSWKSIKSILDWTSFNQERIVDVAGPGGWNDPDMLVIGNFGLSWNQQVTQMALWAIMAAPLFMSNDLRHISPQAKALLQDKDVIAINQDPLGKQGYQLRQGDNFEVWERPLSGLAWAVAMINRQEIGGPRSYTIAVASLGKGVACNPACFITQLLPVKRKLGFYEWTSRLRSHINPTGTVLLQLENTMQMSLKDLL
Summary of the method: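 Quantitative HTS: compounds tested from 0.7 nM up to 77 uM against 2 nM enzyme with 80 uM 4-MU alpha-D-galactopyranoside. The 20 min room-temperature reaction is stopped with 1M NaOH/1M glycine, pH 10.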

[3] = molecular target: alpha-glucosidase (Oryza sativa, rice) (UniProt Q653V4); assay: Counterscreen for Glucocerebrosidase Inhibitors: qHTS Assay for Rice alpha-Glucosidase at pH 5.0 (AID 997)
Summary of the method: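 Rice alpha-glucosidase (4 nM final) with 400 uM 4-methylumbelliferyl-alpha-D-glucopyranoside in citrate buffer pH 5.0, 20 min at room temperature, stopped at pH 10; fluorescence 365/440 nm, compounds 0.7 nM–77 uM, AC50 from Hill fits.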

[4] = Validation of Assay for Modulators of Lamin A Splicing (AID 1459; active = well fitted curve in the direction sought with a large enough effect in the signal ratio; the % refers to the signal ratio;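 also: cells exposed to compound for two days before reading; ratio rise marks activators and ratio drop marks inhibitors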)
Summary of the method: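 Splicing correction read as GFP (500-530 nm) over DsRed2 (575-640 nm) object intensity after 48 h compound exposure of reporter HeLa S3 clones (600 cells/well, 2% FBS medium); ancitabine and cycloheximide titrations, 0.5% DMSO as vehicle.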

[5] = molecular target: DNA repair nuclease/redox regulator APEX1 (Homo sapiens) (UniProt P27695); assay: qHTS Validation Assay for Inhibitors of the Human Apurinic/apyrimidinic Endonuclease 1 (APE1) (AID 1705; also: potency is read from the fitted curve at half-maximal effect;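 as to activity change, negative = inhibition: TAMRA fluorescence gain over two minutes as APE1 cuts a quenched THF abasic duplex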)
Sequence of DNA repair nuclease/redox regulator APEX1 (Homo sapiens) (P27695 whole entry, looked up): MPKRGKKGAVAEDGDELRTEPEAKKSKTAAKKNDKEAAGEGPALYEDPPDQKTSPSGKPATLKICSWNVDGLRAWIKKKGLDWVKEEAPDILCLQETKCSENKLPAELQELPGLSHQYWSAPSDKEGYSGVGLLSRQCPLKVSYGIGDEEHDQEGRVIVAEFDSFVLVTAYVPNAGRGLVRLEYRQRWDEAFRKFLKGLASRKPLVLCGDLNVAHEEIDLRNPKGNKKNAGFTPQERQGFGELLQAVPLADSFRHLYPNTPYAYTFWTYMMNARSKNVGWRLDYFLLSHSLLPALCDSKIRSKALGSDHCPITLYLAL
Summary of the method: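 Activity read as rising fluorescence (598 nm emission, 525 nm excitation) from incision of a TAMRA/BHQ-2 duplex carrying a THF abasic site (50 nM). Compound and enzyme sat 15 min at RT before substrate start; signal change between first and third 60-s reads.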

[6] = molecular target: Endonuclease 4 (Escherichia coli (strain K12)) (UniProt P0A6C1); assay: Counterscreen for APE1 Inhibitors: qHTS Validation Assay for Inhibitors of Endonuclease IV (AID 1708)
Summary of the method: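 E. coli EndoIV at 2 nM final, preincubated 15 min at room temperature with compound, then 50 nM TAMRA/BHQ-2 THF abasic-site duplex added. Buffer: 50 mM Tris-HCl pH 7.5, 50 mM NaCl, 2 mM MgCl2, 1 mM DTT, 0.01% Tween-20. Kinetic fluorescence increase, third minus first read.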

[7] = qHTS for differential inhibitors of proliferation of Plasmodium falciparum line 3D7 (AID 1876); also: potency is read from the fitted curve at half-maximal effect
[8] = qHTS for differential inhibitors of proliferation of Plasmodium falciparum line Dd2 (AID 1882); conditions: Potency: Plasmodium falciparum Dd2 proliferation inhibition; also: nearly all actives have a fitted effect of over 65% in size; also: potency is read from the fitted curve at half-maximal effect
Summary of the method: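 Dd2-infected erythrocytes (0.3% parasitemia, 2.5% hematocrit final) incubated with compound 72 h at 37 C, 5% CO2; lysed with saponin/Triton buffer containing SYBR Green I, incubated overnight in the dark, then read by fluorescence (485/535 nm). Normalized to 0.29 uM artemisinin and DMSO.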

[9] = qHTS for differential inhibitors of proliferation of Plasmodium falciparum line W2 (AID 1883); conditions: Potency: Plasmodium falciparum W2 proliferation inhibition;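 also: parasites grown with compound for 72 h before lysis and staining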; also: potency is read from the fitted curve at half-maximal effect
[10] = molecular target: Ferritin light chain (Equus caballus) (UniProt P02791); assay: qHTS Validation Assay for Identification of Novel General Anesthetics (AID 2323); also: potency is read from the fitted curve at half-maximal effect
Sequence of Ferritin light chain (Equus caballus) (P02791 2-175 limits assumed): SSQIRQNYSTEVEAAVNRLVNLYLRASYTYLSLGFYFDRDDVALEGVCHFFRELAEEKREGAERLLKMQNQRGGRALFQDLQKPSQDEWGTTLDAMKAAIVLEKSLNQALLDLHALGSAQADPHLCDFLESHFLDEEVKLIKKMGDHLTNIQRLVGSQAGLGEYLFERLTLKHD
Summary of the method: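 Competitive displacement of the profluorescent anesthetic 1-AMA (50% saturated, PBS) from 10 uM apoferritin, 10 min, room temperature. Activity is normalized 380/535 nm fluorescence; concentration-response fitted with a four-parameter Hill equation.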

[11] = qHTS for differential inhibitors of proliferation of Plasmodium falciparum line 7G8 (AID 1815);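 also: parasite growth measured after three days of incubation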; also: potency is read from the fitted curve at half-maximal effect
[12] = qHTS for differential inhibitors of proliferation of Plasmodium falciparum line GB4 (AID 1816); conditions: Potency: Plasmodium falciparum GB4 proliferation inhibition;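 also: parasite growth measured after 72 h incubation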; also: potency is read from the fitted curve at half-maximal effect
[13] = qHTS for differential inhibitors of proliferation of Plasmodium falciparum line D10 (AID 1877);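 also: parasites grown with compound for 72 h before DNA staining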; also: potency is read from the fitted curve at half-maximal effect
[14] = qHTS for differential inhibitors of proliferation of Plasmodium falciparum line HB3 (AID 1886); conditions: Potency: Plasmodium falciparum HB3 proliferation inhibition;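 also: parasites grown with compound for 72 h before SYBR Green readout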; also: potency is read from the fitted curve at half-maximal effect
[15] = qHTS Assay for Modulators of Human Peripheral Myelin Protein 22 (PMP22) Expression/Activity (AID 1967; active = well fitted curve in the direction sought with a large enough effect in the signal ratio; the % refers to the signal ratio)
Summary of the method: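 Readout is the corrected green/red luminescence ratio after 24 h compound exposure, normalised to untreated cells (0%). Engineered MSC80 mouse Schwann cells express green luciferase from the mouse Pmp22 promoter and red luciferase from EF-alpha as internal control.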

[16] = Cell Viability - LYMP2-020 (AID 986); also: nearly all actives have a fitted effect of over 55% in size
Summary of the method: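 Human lymphoblastoid LYMP2-020 cells (2500/well) preincubated 5 h at 37 C, then treated 24 h at 37 C. Viability measured as intracellular ATP by CellTiter-Glo luminescence after 30 min at room temperature; AC50 from Hill fits.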

[17] = Cell Viability - LYMP2-024 (AID 988); also: nearly all actives have a fitted effect of over 60% in size
Summary of the method: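 Human lymphoblastoid LYMP2-024 cells (2500/well) rested 5 hr, then treated with compound for 24 hr at 37 C in complete medium. Viability was measured as intracellular ATP by CellTiter-Glo luminescence. AC50 values came from Hill-equation fits.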

[18] = Cell Viability - LYMP2-026 (AID 989); also: nearly all actives have a fitted effect of over 50% in size
Summary of the method: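 Human lymphoblastoid LYMP2-026 cells, 2500/well, exposed to compound 24 h at 37 C in complete medium. Viability as intracellular ATP by CellTiter-Glo luminescence; AC50 from Hill fits of qHTS concentration-response.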

[19] = Cell Viability - LYMP1-002 - Assay at 40 hr (AID 994); also: nearly all actives have a fitted effect of over 60% in size
Summary of the method: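 LYMP1-002 human lymphoblastoid cells (2500/well, complete medium) were treated with compounds for 40 hr at 37 C. Intracellular ATP was measured by CellTiter-Glo luminescence, and AC50 values came from Hill-equation fits of concentration-response data; tetraoctylammonium bromide was the positive control.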

[20] = measured here: cell count channel max response
[21] = measured here: lipid channel max response

Structure (SMILES): CN1C(C(=O)Nc2ccccn2)=C(O)c2sccc2S1(=O)=O
- activity change, negative = inhibition ([1]; at 25.7 µM (top of the series)): -0.44% (inactive)
- max response [1, 20]: -5.92%
- max response [1, 21]: -4.62%

Structure (SMILES): Nc1nc(Cl)nc2c1ncn2[C@H]1C[C@H](O)[C@@H](CO)O1
- activity change, negative = inhibition ([1]; at 57.5 µM (top of the series)): -3.99% (inactive)
- max response [1, 20]: -0.0923%
- max response [1, 21]: -3.39%

Structure (SMILES): O=c1c(O)c(-c2cc(O)c(O)c(O)c2)oc2cc(O)cc(O)c12
- outcome [2]: inactive
- outcome [3]: inactive
- outcome [4]: inactive
- activity change, negative = inhibition ([1]; at 25.7 µM (top of the series)): 2.34% (inactive)
- activity change, negative = inhibition ([1]; at 57.5 µM (top of the series)): 14.6% (inactive) and -3.22% (inactive)
- max response [1, 20]: -7.21% and 17.3% and -40.9%
- max response [1, 21]: -2.79% and 29.1% and -42.9%
- Potency [5]: 0.355 µM (active)
- outcome [6]: inactive
- Potency [7]: 10 µM (active)
- Potency [8]: 4.47 µM (active)
- Potency [9]: 14.1 µM (active)
- Potency [10]: inactive

Structure (SMILES): C[C@H](Cc1ccc(O)c(O)c1)[C@@H](C)Cc1ccc(O)c(O)c1
- outcome [2]: inactive
- outcome [3]: inactive
- outcome [4]: inactive
- Potency [5]: inactive
- outcome [6]: inactive
- Potency [11]: 3.98 µM (active)
- Potency [12]: 5.01 µM (active)
- Potency [7]: 12.6 µM (active)
- Potency [13]: 12.6 µM (active)
- Potency [9]: 10 µM (active)
- Potency [14]: 14.1 µM (active)
- Potency [10]: 12.6 µM (active)

Structure (SMILES): O=C1c2c(O)cc(O)cc2OC(c2ccc(O)c(O)c2)C1O (configuration not stated)
- outcome [4]: inactive
- activity change, negative = inhibition ([1]; at 57.5 µM (top of the series)): 0.956% (inactive)
- max response [1, 20]: 37.7%
- max response [1, 21]: 36.5%
- Potency [5]: inactive
- outcome [6]: inactive
- Potency [12]: 15.8 µM (active)
- Potency [7]: 14.1 µM (active)
- Potency [8]: inactive
- Potency [9]: 12.6 µM (active)
- Potency [14]: 15.8 µM (active)

Structure (SMILES): CCCCc1ccc2nc(NC(=O)OC)[nH]c2c1
- activity change, negative = inhibition ([1]; at 25.7 µM (top of the series)): 1.84% (inactive)
- max response [1, 20]: -4.18%
- max response [1, 21]: -2.48%

Structure (SMILES): CCN(CCO)CCCC(C)Nc1ccnc2cc(Cl)ccc12 (configuration not stated)
- activity change, negative = inhibition ([1]; at 57.5 µM (top of the series)): 5.88% (inactive)
- max response [1, 20]: 13.5%
- max response [1, 21]: 23.6%

Structure (SMILES): CC1(C)C(=O)N(CCN2CCC(C(=O)c3ccc(F)cc3)CC2)c2ccccc21
- outcome [2]: inactive
- outcome [3]: inactive
- outcome [4]: inactive
- Potency [5]: inactive
- Potency [11]: 6.31 µM (active)
- Potency [12]: 12.6 µM (active)
- Potency [7]: 11.2 µM (active)
- Potency [9]: 6.31 µM (active)
- Potency [14]: 12.6 µM (active)

Structure (SMILES): Nc1nc(OCc2ccccc2)c2[nH]cnc2n1
- outcome [2]: inactive
- outcome [3]: inactive
- outcome [4]: inactive
- Potency [5]: inactive
- outcome [6]: inactive
- Potency [11]: inactive
- Potency [12]: inactive
- Potency [7]: inactive
- Potency [13]: inactive
- Potency [8]: inactive
- Potency [14]: inactive
- Potency [10]: inactive

Structure (SMILES): Cc1nc2n(c(=O)c1CCN1CCC(c3noc4cc(F)ccc34)CC1)CCCC2
- outcome [2]: inactive
- outcome [3]: inactive
- outcome [4]: inactive
- activity change, negative = inhibition ([1]; at 25.7 µM (top of the series)): -3.92% (inactive)
- activity change, negative = inhibition ([1]; at 57.5 µM (top of the series)): 0.755% (inactive)
- max response [1, 20]: -8.38% and -35%
- max response [1, 21]: -11.2% and -35%
- Potency [5]: inactive
- outcome [6]: inactive
- Potency [10]: inactive

Structure (SMILES): CN(C)CCc1c[nH]c2ccc(Cn3cncn3)cc12
- activity change, negative = inhibition ([1]; at 57.5 µM (top of the series)): 3.43% (inactive)
- max response [1, 20]: 14.1%
- max response [1, 21]: 22%

Structure (SMILES): COc1cc2nc(N3CCN(C(=O)C4CCCO4)CC3)nc(N)c2cc1OC (configuration not stated)
- outcome [4]: inactive
- activity change, negative = inhibition ([1]; at 57.5 µM (top of the series)): 0.288% (inactive)
- max response [1, 20]: -1.5%
- max response [1, 21]: -3.7%
- Potency [5]: inactive
- Potency [8]: inactive
- Potency [9]: 11.2 µM (active)
- outcome [15]: inactive
- Potency [10]: inactive

Structure (SMILES): N=C(N=C(N)N)N1CCOCC1
- activity change, negative = inhibition ([1]; at 25.7 µM (top of the series)): -1.12% (inactive)
- max response [1, 20]: 14.2%
- max response [1, 21]: 12.8%

Structure (SMILES): Oc1ccc(-c2nc(-c3ccc(F)cc3)c(-c3ccncc3)[nH]2)cc1
- outcome [2]: inactive
- outcome [3]: inactive
- Potency [5]: inactive
- Potency [12]: 12.6 µM (active)
- Potency [7]: 11.2 µM (active)
- Potency [8]: 11.2 µM (active)
- Potency [9]: 6.31 µM (active)
- Potency [10]: inactive

Structure (SMILES): O=C(c1ccccc1)c1ccc2n1CCC2C(=O)O (configuration not stated)
- activity change, negative = inhibition ([1]; at 57.5 µM (top of the series)): 6.17% (inactive)
- max response [1, 20]: 4.19%
- max response [1, 21]: 13.3%
- Potency [5]: inactive
- outcome [6]: inactive
- Potency [11]: inactive
- Potency [12]: inactive
- Potency [7]: inactive
- Potency [13]: inactive
- Potency [8]: inactive
- Potency [9]: inactive
- Potency [14]: inactive
- Potency [10]: inactive

Structure (SMILES): CC(=O)Nc1ccc(O)cc1
- Potency [16]: inactive
- Potency [17]: inactive
- Potency [18]: inactive
- Potency [19]: inactive
- activity change, negative = inhibition ([1]; at 25.7 µM (top of the series)): -2.03% (inactive)
- activity change, negative = inhibition ([1]; at 57.5 µM (top of the series)): -1.72% (inactive) and 6.64% (inactive)
- max response [1, 20]: -12.5% and -9.7% and 2.35%
- max response [1, 21]: -12.8% and -10.2% and 7.7%

Structure (SMILES): NNc1nncc2ccccc12
- outcome [2]: inactive
- outcome [3]: inactive
- Potency [5]: inactive
- outcome [6]: inactive
- Potency [12]: inactive
- Potency [7]: inactive
- Potency [8]: inactive
- Potency [14]: inactive
- Potency [10]: inactive

Reference: PubChem BioAssay (NCATS)
